The text below walks through data of PubChem BioAssay.

The nature of assay [1]: optical density shifts of acrAB sulA E. coli – strain DRC41, OD650, 48 h, E. coli filamentation inducer project, primary screen (AID 1152).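 Also: E. coli MC1000 strain DRC41 lacking acrAB efflux pump and sulA.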 The conditions noted are these: higher = more signal, called active from +8 up or from −8 down.
Assay [2] is described as follows: probe aLefty1 binding on compound microarray – biochemical, small-molecule microarray, 635/667 nm fluorescence, primary screen (AID 1153).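 Also: score merges spot fluorescence with signal-to-noise ratio from the scanned slide images.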 The conditions noted are these: higher = more signal.
A short description of assay [3]: plasmodial surface anion channel blockers, osmotic lysis – cell-based, P. falciparum Indochina, OD700, 1 h, primary screen (AID 1154). The conditions noted are these: P. falciparum Indochina infected RBC osmotic lysis, higher = more signal, called active from +8 up or from −8 down.
Assay [4] can be described thus: plasmodial surface anion channel blockers, osmotic lysis – cell-based, P. falciparum Indochina, OD700, 2 h, primary screen (AID 1155).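 Also: lysis reports solute entry through the parasite surface anion channel PSAC.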 The conditions noted are these: P. falciparum Indochina infected erythrocytes, higher = more signal, called active from +8 up or from −8 down.
Assay [5] in a line: changes in parasitized red cell lysis, either direction – P. falciparum Indochina, OD700, 3 h, PSAC antagonist project, primary screen (AID 1156). The conditions noted are these: P. falciparum-infected erythrocytes, osmotic lysis, higher = more signal, called active from +8 up or from −8 down.
Assay [6] is described as follows: plasmodial surface anion channel blockers, osmotic lysis – cell-based, P. falciparum Indochina, OD700, 18 h, primary screen (AID 1157). The conditions noted are these: P. falciparum Indochina infected erythrocytes, osmotic lysis OD700, 18 h; higher = more signal, called active from +8 up or from −8 down.
The nature of assay [7]: S6 kinase pathway phospho-S6 level changes – cell-based, A549, cytoblot, luminescence, serum-stimulated, primary screen (AID 1158).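 Also: serum-stimulated A549 lung adenocarcinoma cells; signal is phosphorylated S6 detected by cytoblot immunostaining with HRP secondary.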 The conditions noted are these: 5 h, higher = more signal.
Assay [8] has as its target NADPH oxidase 2 (Homo sapiens) (UniProt P04839). Nature of the assay: compounds shifting NOX2 Amplex Red fluorescence – cell-based, HEK293-NOX2, PMA-stimulated, NOX inhibitor project, primary screen (AID 1159). Also: test concentration not given here. The conditions noted are these: 45 min, higher = more signal, called active from +8 up or from −8 down.
In assay [9] the target is NADPH oxidase 4 (Homo sapiens) (UniProt Q9NPH5). Nature of the assay: compounds shifting NOX4 Amplex Red fluorescence – cell-based, HEK293-NOX4, tetracycline-induced, NOX inhibitor project, primary screen (AID 1160). The conditions noted are these: HEK293-NOX4, Amplex Red H2O2 fluorescence, 45 min; higher = more signal, called active from +8 up or from −8 down.
Sequence of NADPH oxidase 4 (Homo sapiens) (Q9NPH5 whole entry, looked up): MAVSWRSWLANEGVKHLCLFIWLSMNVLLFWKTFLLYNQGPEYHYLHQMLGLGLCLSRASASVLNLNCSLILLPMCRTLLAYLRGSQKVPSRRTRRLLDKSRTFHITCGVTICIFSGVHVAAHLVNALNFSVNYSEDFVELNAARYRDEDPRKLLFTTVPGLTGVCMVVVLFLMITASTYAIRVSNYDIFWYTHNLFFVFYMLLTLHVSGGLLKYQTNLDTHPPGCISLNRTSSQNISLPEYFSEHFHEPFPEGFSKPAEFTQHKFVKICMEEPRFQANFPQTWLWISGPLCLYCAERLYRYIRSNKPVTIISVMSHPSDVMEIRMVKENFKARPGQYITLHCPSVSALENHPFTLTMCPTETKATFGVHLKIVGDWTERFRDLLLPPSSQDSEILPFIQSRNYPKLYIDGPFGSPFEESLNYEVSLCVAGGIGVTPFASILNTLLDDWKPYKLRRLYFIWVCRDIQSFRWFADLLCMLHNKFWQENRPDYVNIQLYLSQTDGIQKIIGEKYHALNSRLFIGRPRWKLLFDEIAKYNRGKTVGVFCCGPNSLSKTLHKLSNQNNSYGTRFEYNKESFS
Assay [10] deals with NADPH oxidase 5 (Homo sapiens) (UniProt Q96PH1). Description: compounds shifting NOX5 Amplex Red fluorescence – cell-based, HEK293-NOX5, NOX inhibitor project, primary screen (AID 1161). The conditions noted are these: HEK293-NOX5, ionomycin, 45 min, higher = more signal.
Sequence of NADPH oxidase 5 (Homo sapiens) (Q96PH1 whole entry, looked up): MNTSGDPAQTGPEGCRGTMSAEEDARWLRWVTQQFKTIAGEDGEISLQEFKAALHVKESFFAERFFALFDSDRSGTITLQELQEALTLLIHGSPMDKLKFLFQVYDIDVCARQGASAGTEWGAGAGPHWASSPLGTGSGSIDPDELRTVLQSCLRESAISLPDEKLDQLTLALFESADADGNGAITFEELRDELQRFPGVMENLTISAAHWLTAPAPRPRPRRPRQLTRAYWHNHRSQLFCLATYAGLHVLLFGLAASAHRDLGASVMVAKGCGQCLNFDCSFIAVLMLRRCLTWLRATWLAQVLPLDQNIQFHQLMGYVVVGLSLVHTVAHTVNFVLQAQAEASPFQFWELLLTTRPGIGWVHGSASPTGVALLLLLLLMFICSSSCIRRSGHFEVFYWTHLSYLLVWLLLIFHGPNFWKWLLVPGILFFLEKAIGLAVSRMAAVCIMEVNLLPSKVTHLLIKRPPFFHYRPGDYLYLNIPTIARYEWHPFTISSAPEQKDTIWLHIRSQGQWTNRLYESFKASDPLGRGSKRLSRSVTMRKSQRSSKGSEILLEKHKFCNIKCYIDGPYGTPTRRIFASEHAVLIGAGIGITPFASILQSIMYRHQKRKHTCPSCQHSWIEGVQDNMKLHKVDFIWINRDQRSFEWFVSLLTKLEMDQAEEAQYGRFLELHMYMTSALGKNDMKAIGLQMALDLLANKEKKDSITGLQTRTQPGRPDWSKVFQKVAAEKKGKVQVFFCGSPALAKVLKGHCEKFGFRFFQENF
A short description of assay [11]: compound effects on lung adenocarcinoma cell viability – A549, calcein-AM fluorescence, 48 h, basal, profiling panel (AID 1162). Also: test concentration not given here. The conditions noted are these: higher = more signal.
Assay [12] is described as follows: compound effects on differentiated 3T3-L1 adipocyte viability – cell-based, 3T3-L1 adipocytes, calcein-AM fluorescence, 48 h, basal, profiling panel (AID 1163). Also: test concentration not given here. The conditions noted are these: 3T3-L1 adipocytes viability, higher = more signal.
The nature of assay [13]: compound effects on hepatocellular carcinoma cell viability – HepG2, calcein-AM fluorescence, 48 h, basal, profiling panel (AID 1164). Also: test concentration not given here. The conditions noted are these: higher = more signal.
Assay [14] is described as follows: compound effects on multiple myeloma cell viability – MM1S, calcein-AM fluorescence, 48 h, basal, profiling panel (AID 1165). Also: test concentration not given here. The conditions noted are these: higher = more signal.
Assay [15] can be described thus: calcein-AM signal in unstimulated myeloma cells – cell-based, calcein-AM fluorescence, 48 h, PK04 Diversity Set, profiling panel (AID 1166).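 Also: cells grown under basal conditions without added stimulus; test concentration not given here.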 The conditions noted are these: RPMI8226 myeloma viability, higher = more signal.
Assay [16] is described as follows: JC-1 mitochondrial signal, unstimulated HepG2 cells – cell-based, JC-1 fluorescence, 24 h, 100 nL compound, profiling panel (AID 1167). Also: test concentration not given here. The conditions noted are these: HepG2 mitochondrial potential, higher = more signal.
The nature of assay [17]: JC-1 mitochondrial signal, unstimulated adipocytes – cell-based, JC-1 fluorescence, 3T3-L1 adipocytes, 24 h, 100 nL compound, profiling panel (AID 1168). Also: test concentration not given here. The conditions noted are these: JC-1 mitochondrial fluorescence, higher = more signal, called active from +8 up or from −8 down.
The nature of assay [18]: JC-1 mitochondrial signal, unstimulated myeloma cells – cell-based, JC-1 fluorescence, RPMI8226, 24 h, 100 nL compound, profiling panel (AID 1169). Also: test concentration not given here. The conditions noted are these: JC-1 mitochondrial potential fluorescence, higher = more signal.
Assay [19] can be described thus: JC-1 mitochondrial signal, unstimulated MM1S myeloma – cell-based, JC-1 fluorescence, 24 h, 100 nL compound, profiling panel (AID 1170). Also: test concentration not given here. The conditions noted are these: MM1S mitochondrial potential, higher = more signal.
Assay [20] is described as follows: resazurin metabolic signal in A549 cells – cell-based, resazurin fluorescence, 24 h, PK04 Diversity Set, profiling panel (AID 1171). Also: test concentration not given here. The conditions noted are these: A549 viability, higher = more signal, called active from +8 up or from −8 down.

Where “and” joins values, the source holds several entries; their conditions need not be identical. Identical values can stand only once. Calls of active or inactive are those of the source.

Sequence of NADPH oxidase 2 (Homo sapiens) (P04839 whole entry, looked up): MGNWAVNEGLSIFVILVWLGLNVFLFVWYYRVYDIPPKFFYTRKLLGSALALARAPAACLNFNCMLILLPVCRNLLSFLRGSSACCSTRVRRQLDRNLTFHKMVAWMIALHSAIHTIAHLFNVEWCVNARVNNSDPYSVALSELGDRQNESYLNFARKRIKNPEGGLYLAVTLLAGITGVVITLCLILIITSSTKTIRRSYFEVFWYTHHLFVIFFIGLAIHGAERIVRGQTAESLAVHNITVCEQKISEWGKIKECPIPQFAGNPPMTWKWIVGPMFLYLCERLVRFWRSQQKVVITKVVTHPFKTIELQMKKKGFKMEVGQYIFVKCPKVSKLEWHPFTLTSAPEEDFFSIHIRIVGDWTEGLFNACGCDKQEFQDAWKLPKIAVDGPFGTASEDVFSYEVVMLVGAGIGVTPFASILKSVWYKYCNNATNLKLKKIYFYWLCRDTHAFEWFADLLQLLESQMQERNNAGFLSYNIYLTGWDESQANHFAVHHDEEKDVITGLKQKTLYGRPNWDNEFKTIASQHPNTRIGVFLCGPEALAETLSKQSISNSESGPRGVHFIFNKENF

Regarding `COC(=O)C1=C(C)N(Cc2ccccc2)[C@]23O[C@](C(=O)OC)(C(=O)N2[C@@H]1c1ccccc1)[C@H]1C(=O)N(C)C(=O)[C@H]13`, the z-score in assay [1] was 0.903 (inactive) and 0.564 (inactive); in assay [3], 1.35 (inactive) and -0.228 (inactive); in assay [4] it was 0.719 (inactive) and -1.26 (inactive); in assay [5], 0.501 (inactive) and -0.562 (inactive); in [6], 0.248 (inactive) and -1.16 (inactive); in assay [7], 0.486 and 0.567. Besides, the z-score in [8] was -0.56 (inactive) and -0.171 (inactive); in assay [9], -0.329 (inactive) and 0.811 (inactive); in [10] it was 1.57 and 0.888; in [11], 0.395 and 1.67; in [12] it was 1.1 and 0.612; in assay [13], 0.0623 and -0.164. In addition, the z-score in assay [14] was 0.639 and 0.0646; in assay [15] it was -1.44 and 1.16; in assay [16], 0.873 and 0.158; in assay [17], 0.107 (inactive) and 1.13 (inactive); in [18], -0.536 and 0.12; in [19], 0.551 and -0.416. The z-score in assay [20] was -0.81 (inactive) and 0.0401 (inactive). For the same compound, the composite z-score in assay [2] was -0.0418 and 0.223.

For the compound `CC(C)[Si]1(C(C)C)OCc2cc(CCCc3cc4c(c(CCc5ccccc5)n3)[Si](C(C)C)(C(C)C)OC4)nc(CCc3ccccc3)c21`, the z-score in [1] is 2.34 (inactive) and -0.836 (inactive); in assay [3], 1.1 (inactive) and 0.221 (inactive); in assay [4] it was -0.712 (inactive) and -0.436 (inactive); in assay [5] it was -1.01 (inactive) and -0.355 (inactive); in assay [6] it was -0.788 (inactive) and -0.406 (inactive); in [7], 0.0671 and -0.999. The z-score in [8] is 1.5 (inactive) and 0.412 (inactive); in assay [9], 0.0233 (inactive) and 0.608 (inactive); in [10], -2.98 and -0.0908; in assay [11], 0.148 and -0.222; in [12], 0.673 and -0.626; in [13], -0.661 and -0.566. Further, the z-score in assay [14] was -1.66 and 0.326; in assay [15], -1.09 and -0.322; in assay [16] it was -0.508 and -1.19; in [17] it was 1.72 (inactive) and -1 (inactive); in [18], -0.152 and 1.02; in assay [19], -0.38 and -0.852. For the same compound, in assay [20], the z-score is 0.576 (inactive) and -0.19 (inactive). In assay [2], the composite z-score is -0.147 and -0.192.

Turning to `CCCNC(=O)OC[C@H]1O[C@H](CCON=C(C)CCN2CCc3nc(-c4ccccc4)c(-c4ccccc4)cc3C2)C=C[C@@H]1Oc1ccc(OC)cc1`, the z-score in assay [1] is -1.29 (inactive); in assay [3], 1.77 (inactive); in assay [4], 0.454 (inactive); in [5] it was 0.571 (inactive); in assay [6], 0.441 (inactive); in assay [7], 0.0851. The z-score is -0.473 (inactive) in assay [8]; -2.55 (inactive) in assay [9]; -2.17 in [10]; 1.18 in assay [11]; 0.723 in [12]; 0.27 in [13]. The z-score in [14] is -0.893; in [15], -0.794; in assay [16], 4.79; in [17] it was -1.65 (inactive); in assay [18], 0.179; in assay [19] it was 0.483. The z-score in [20] was 0.444 (inactive). Besides, the composite z-score in assay [2] was -0.0054.

For `COC(=O)[C@@]1(Cc2ccccc2)[C@H]2c3cc(C(=O)N(C)C)n(C[C@H](O)CO)c3C[C@H]2CN1C(=O)c1ccccc1`, the z-score in assay [1] was -0.741 (inactive) and -1.44 (inactive); in assay [3], 0.67 (inactive) and 0.448 (inactive); in [4] it was 0.324 (inactive) and 0.32 (inactive); in [5], 1.28 (inactive) and 0.776 (inactive); in [6] it was 0.789 (inactive) and 0.446 (inactive); in [7], -0.0187 and -0.333. Also, the z-score in assay [8] is -0.0779 (inactive) and 0.104 (inactive); in assay [9] it was -3.17 (inactive) and -0.539 (inactive); in [10], -4.08 and -0.292; in assay [11], -0.876 and -0.976; in assay [12], 0.318 and -0.385; in assay [13], -0.76 and -1.07. In addition, the z-score is 0.112 and 0.416 in assay [14]; -1.95 and 0.383 in assay [15]; -1.04 and -0.162 in [16]; -0.0997 (inactive) and -0.187 (inactive) in assay [17]; -0.194 and -0.294 in assay [18]; -0.609 and -0.129 in assay [19]. The z-score in assay [20] was -1.3 (inactive) and -0.848 (inactive). For the same compound, the composite z-score in assay [2] was 0.0903 and 0.415.

Consider `CC(CO)N1C(=O)[C@@H]2C3C(=O)OCCC=C[C@H]3OC23C=CCN(Cn2nnc4ccccc42)C(=O)[C@@H]13` (stereo not given in full), for which the z-score was 0.326 (inactive) and -0.353 (inactive) in assay [1]; 0.464 (inactive) and 3.04 (inactive) in assay [3]; -0.0088 (inactive) and 0.83 (inactive) in [4]; 0.879 (inactive) and 0.711 (inactive) in assay [5]; 0.163 (inactive) and 0.114 (inactive) in [6]; 0.798 and 0.483 in assay [7]. Also, the z-score in [8] is 1.14 (inactive) and 1.44 (inactive); in assay [9], 0.249 (inactive) and 0.774 (inactive); in assay [10] it was 1.47 and 2.83; in assay [11], -0.515 and 0.432; in assay [12], -0.101 and 0.061; in assay [13], -0.562 and -0.713. The z-score in assay [14] is 0.922 and -0.0987; in assay [15] it was -0.28 and 0.0829; in [16] it was -1.01 and -0.375; in assay [17] it was -0.259 (inactive) and -1.12 (inactive); in assay [18], 0.46 and -0.0108; in assay [19] it was 0.198 and -0.363. Besides, the z-score in assay [20] was -0.116 (inactive) and 0.785 (inactive). The composite z-score in assay [2] was -0.199 and 0.241.

`COC(=O)C1=C(C)N(Cc2ccccc2)C2=C(C(C)=O)C[C@@](O)(C(=O)OC)C(=O)N2[C@@H]1c1ccccc1`: the z-score in assay [1] is 0.125 (inactive) and -0.635 (inactive); in assay [3] it was 0.0793 (inactive) and -0.0501 (inactive); in assay [4], -1.13 (inactive) and -0.742 (inactive); in assay [5], 0.0531 (inactive) and -0.0986 (inactive); in assay [6] it was -1.62 (inactive) and -0.838 (inactive); in assay [7], 0.268 and 2.46. Further, the z-score in assay [8] was 0.627 (inactive) and 0.462 (inactive); in assay [9], 0.993 (inactive) and 0.524 (inactive); in [10] it was 1 and 1.04; in assay [11], -0.112 and 0.965; in assay [12] it was 0.501 and 0.0527; in assay [13], -0.491 and 0.55. Moreover, the z-score in assay [14] was 1.11 and 0.699; in assay [15], -0.0117 and 1; in assay [16], 0.931 and 0.372; in assay [17] it was 0.227 (inactive) and -0.00623 (inactive); in assay [18] it was 0.689 and -0.71; in [19], -0.16 and -0.174. The z-score in [20] was 1.25 (inactive) and 1.03 (inactive). For the same compound, the composite z-score in assay [2] is -0.147 and 0.0732.
